# Compounds with a hit are over-represented: about 4.1% of the library has one in this group of screens.
# ALR inh: blocks human ALR sulfhydryl oxidase activity | P55789 | purified ALR, DTT oxidation, H2O2 HRP-luminol luminescence | 290,000 tested, 3.8% active | AID 485317 | inhibition, % (test concentration not listed);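 active = mean replicate inhibition above about 79%, with every replicate also reaching it, limit read from the data; inconclusive = only one of the two criteria met; inactive = mean below limit and not every replicate reaching it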
# Target sequence (P55789 whole entry, looked up): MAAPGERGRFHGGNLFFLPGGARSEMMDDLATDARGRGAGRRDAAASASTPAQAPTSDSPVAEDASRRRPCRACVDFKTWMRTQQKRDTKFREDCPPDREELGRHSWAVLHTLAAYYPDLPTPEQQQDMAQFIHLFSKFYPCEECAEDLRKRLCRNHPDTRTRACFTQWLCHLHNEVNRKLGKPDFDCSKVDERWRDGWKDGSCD
# CASP6 VEID inh: caspase-6 (human) enzyme inhibition; P55212; 350,000 tested, 0.53% active; inhibition, % at 12.5 µM; purified caspase-6, Z-VEID-R110 cleavage fluorescence;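 active = mean inhibition across replicates at least about 35%, with every replicate also reaching that limit, limit read from the data; inconclusive = only one of the two criteria met; inactive = neither criterion met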;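 note: 0% = median of neutral control wells and 100% = no fluorescence left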
# Target sequence (P55212 24-179 limits assumed): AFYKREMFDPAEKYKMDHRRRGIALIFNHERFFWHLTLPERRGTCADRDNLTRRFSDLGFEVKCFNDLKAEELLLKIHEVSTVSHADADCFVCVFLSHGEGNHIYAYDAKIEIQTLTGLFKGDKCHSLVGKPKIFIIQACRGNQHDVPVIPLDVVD
# Target sequence (P55212 194-293 limits assumed): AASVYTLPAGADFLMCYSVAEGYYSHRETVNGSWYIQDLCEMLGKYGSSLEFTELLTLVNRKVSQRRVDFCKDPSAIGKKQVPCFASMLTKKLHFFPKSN
# NSD2 inh: NSD2 (human) methyltransferase inhibition | inhibition, % at 12.5 µM | 310,000 tested, 0.54% active | O96028 | AID 743445 | NSD2 peptide methylation, AlphaScreen, 120 min; in the data active = inhibition above about 50%
# F508del corr: CFTR F508del correction in bronchial cells; CFBE cells, YFP halide quenching; stimulated with forskolin plus potentiator P3; % fluorescence drop versus neutral controls; activity (quench increase), % at 7.58 µM; 350,000 tested, 0.36% active; AID 720511;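 active = mean added fluorescence quench of at least 8% versus neutral control, with both replicates also reaching 8%; inconclusive = only one of the mean or replicate conditions met; inactive = mean below 8% and not both replicates reaching 8%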;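 note: cells transiently co-express mutant CFTR-F508del with the halide-sensitive YFP; corrector assay measuring rescue of mutant channel to the surface after 24 h compound exposure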
# PglD inh: PglD (C. jejuni) enzyme inhibition. purified PglD enzyme, DTNB colorimetric CoA detection. inhibition, % at 12.5 µM. 360,000 tested, 0.098% active. AID 602405; in the data active = inhibition above about 16%, passing the limit was not always enough; inconclusive = no clear call, values can overlap the other calls
# HIV Env fusion: HIV envelope-mediated fusion inhibition; HeLa-JRFL Env/CEM21 cell fusion, luciferase; inhibition, % at 12.3 µM; 360,000 tested, 1.1% active; AID 651610;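 active = mean replicate inhibition score of at least 50 and every replicate individually at or above 50; inconclusive = only one of the two criteria met; inactive = mean below 50 and not all replicates reaching 50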;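 note: 0% = plate neutral controls and 100% = maraviroc near 300 nM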
# An asterisk follows results filed as active; ? = inconclusive; / = not tested or not shown; ! = repeats disagree; [ ] = another dose, or the depositor's remark.
SMILES,ALR inh,CASP6 VEID inh,NSD2 inh,F508del corr,PglD inh,HIV Env fusion
O=C(c1oc2ccccc2c1CSCc1ccccc1)N1CCN(c2ncccn2)CC1,-9,/,/,/,/,56*
C[C@@H]1CN([C@H](C)CO)C(=O)c2cc(NC(=O)Nc3ccc(F)cc3)ccc2O[C@@H](C)CCCCO[C@H]1CN(C)Cc1ccc(C(F)(F)F)cc1,/,1,/,-4,-1,68*[16.7 µM]
O=C(Nc1ccc(F)cc1)C1CCCN1S(=O)(=O)c1ccc(Br)cc1 (stereo unspecified),0,2,-3,-1,8,81*
O=C(c1ccc(Cl)s1)N1CCN(c2ccccc2)CC1,97*,-2,/,-2,-2,-14
Cc1ccc(C)c(-c2cc(C(=O)NC3CC3)c3ccccc3n2)c1,94*,1,-1,2,1,/
COc1cc(/C=C(/NC(=O)c2ccccc2)C(=O)Nc2ccc(O)cc2)c([N+](=O)[O-])cc1OC,99*,0,1,0,/,-13
COc1ccc(NC(=O)Nc2ccc3c(c2)C(=O)N([C@H](C)CO)C[C@H](C)[C@H](CN(C)Cc2ccc(C(F)(F)F)cc2)OCCCC[C@H](C)O3)cc1,/,0,/,0,-2,64*[16.7 µM]
CCN(CC(=O)Nc1cccc(OC)c1)c1ncnc2sc(C)c(C)c12,87*,/,3,/,6,58*
COc1cccc(C#Cc2ccc([C@@H]3[C@H](CO)N4C(=O)CN(C(=O)C5CC5)C[C@@H]34)cc2)c1,/,0,/,-2,/,/
C/C(=N\NC(=O)Cc1ccc(Cl)cc1)c1ccc(F)cc1,-16,1,-2,2,-1,11
O=C(Nc1ccc(SC(F)F)cc1)C1=COCCO1,99*,1,-1,-2,-4,/
Cc1onc(-c2ccccc2)c1C(=O)N/N=C/c1ccc(Br)cc1,1,-1,-1,5,-6,56*
c1ccc(N2CCN(c3ccccc3)C2c2cccs2)cc1,99*,/,8,/,10,-101
CCOc1ccc(C(=O)O/N=C(\N)c2ccccn2)cc1,2,-3,-7,8.2*,9,63*
CN1c2ccc(-c3ccc(C#N)cc3)cc2[C@H]2[C@H](CCN2C(=O)c2cccc(F)c2)[C@@H]1CO,/,-3,/,2,-1,/
O=C(c1cccnc1)N1CC[C@@H]2[C@H]1c1cc(-c3cccc(F)c3)ccc1N[C@@H]2CO,/,-3,/,-1,-1,/
COC(=O)c1ccc(C2c3[nH]c4ccccc4c3C[C@H]3C(=O)N(C)CC(=O)N23)cc1 (stereo partly specified),-4,0,1,1,0,-5
COc1ccc(NC(=O)CN(C)C(=O)CSc2nc3ccccc3s2)cc1,98*,5,1,0,/,26
CO[C@H]1CN(C)C(=O)c2cc(NC(=O)c3cnccn3)ccc2OC[C@H](C)N(C)C[C@@H]1C,/,2,/,0,-2,1[16.7 µM]
CN1CC(=O)N2C(c3ccc(Cl)cc3)c3[nH]c4ccccc4c3C[C@H]2C1=O (stereo partly specified),99*,0,1,0,4,32
CCOC(=O)/C=C/C(=O)OCC(=O)Nc1ccc(Cl)cc1Cl,96*,1,/,1,/,-11
COc1ccc(Nc2c3c(nc4ccccc24)CCC3)cc1,99*,-3,8,0,6,35
CCC(=O)Nc1ccc2c(c1)OC[C@H](C)N(CCc1ccccc1)C[C@H](C)[C@H](OC)CN(C)C2=O,/,/,/,0,/,-7[16.7 µM]
Cc1ccc(/C=C2\SC(=S)N(CCCC(=O)NNC(=O)c3ccccc3O)C2=O)cc1,-8,-6,5,0,7,96*
COc1ccc2nc(NC(=O)CSc3n[nH]c(N)n3)sc2c1,90*,4,6,-3,/,-22
SMILES,ALR inh,CASP6 VEID inh,NSD2 inh,F508del corr,PglD inh,HIV Env fusion
CC(=O)/C=N/Nc1ccccc1,-6,/,/,/,-6,-48
O=C(COC(=O)c1cc[n+]([O-])cc1)Nc1ccc(SC(F)F)cc1,95*,5,3,2,0,-22
C[C@H](CO)N1C[C@H](C)[C@@H](CN(C)S(=O)(=O)c2cn(C)cn2)Oc2ccc(NC(=O)Nc3cccc4ccccc34)cc2CC1=O,/,2,/,-5,0,10[16.7 µM]
COc1cc([C@@H]2Oc3cc(C4Oc5cc(O)cc(O)c5C(=O)[C@H]4O)ccc3O[C@H]2CO)ccc1O (stereo partly specified),99*,/,/,/,0,/
c1ccc(C2Oc3ccccc3C3CC(c4cccs4)=NN32)cc1 (stereo unspecified),98*,1,3,0,1,/
COc1cccc(CNC(=O)C[C@@H]2CC[C@H](NC(C)=O)[C@@H](CO)O2)c1,/,-3,/,-3,-5,15[16.7 µM]
CCOC(=O)c1ccccc1NC(=O)/C=C/C(=O)O,98*,1,-1,/,-4,-5
Cc1ccccc1-c1cnc2c(c1)C(=O)N([C@@H](C)CO)C[C@H](C)[C@H](CN(C)Cc1cccnc1)O2,/,1,/,-1,-2,9[16.7 µM]
Cc1ccc(CNC(=O)c2ccc3c(=O)c(O)c(-c4ccc(C)cc4)[nH]c3c2)cc1,6,-4,/,14*,-2,57*
O=C(Oc1ccc(/C=N/NC(=O)c2ccccc2O)cc1)c1ccccc1,-17,/,-2,/,-3,/
COc1ccc(OCc2nnc(SCC(=O)Nc3cccc(C(C)=O)c3)o2)cc1,99*,1,-1,2,4,-2
Cc1ccsc1/C=C1/SC(N2CC(C)OC(C)C2)=NC1=O (stereo unspecified),99*,/,1,/,/,-18
CN(Cc1ccccc1)CC(O)CC(O)c1ccccc1 (stereo unspecified),/,-3,/,-3,-3,3[16.7 µM]
CCn1c(SCC(=O)Nc2ccc(N3CCOCC3)cc2)nnc1-c1ccc(OC)cc1,-1,-1,-3,-1,/,/
COc1ccc(OC)c2c1C(=O)c1ccccc1C2=O,/,/,-2,/,/,-99
COCCNC(=O)C[C@@H]1C[C@H]2c3cc(N(C)C)ccc3O[C@H]2[C@@H](CO)O1,/,22,/,0,-3,65*[16.7 µM]
O=C(C[C@@H]1CC[C@H]2[C@@H](COC[C@H](O)CN2C(=O)Cc2ccccc2)O1)NC1CCCC1,/,1,/,-1,4,/
C[C@H]1CN([C@@H](C)CO)C(=O)c2cc(NC(=O)c3ccncc3)ccc2O[C@@H]1CN(C)C(=O)Nc1cccc2ccccc12,/,1,/,-1,-1,-11[16.7 µM]
COc1ccc(-c2cc(-c3ccccc3)nc3ncnn23)cc1,-7,5,/,8,0,-36
CC(C)NC(=O)N(C)C[C@@H]1Oc2c(NC(=O)CCCCCC(=O)Nc3ccccc3N)cccc2C(=O)N([C@@H](C)CO)C[C@H]1C,/,0,/,0,/,/
COc1cc(OC)nc(Nc2nc(C(N)COCc3ccccc3)cs2)n1 (stereo unspecified),/,-1,5,2,1,97*
C[C@@H]1CN([C@@H](C)CO)C(=O)c2cccc(NC(=O)C3CC3)c2O[C@H]1CN(C)CC1CCCCC1,/,2,/,1,1,47[16.7 µM]
C[C@@H]1CN([C@@H](C)CO)C(=O)Cc2cc(NC(=O)CCN3CCOCC3)ccc2O[C@H]1CN(C)Cc1ccc(-c2ccccc2)cc1,/,-2,/,-3,/,/
CCn1c(SCC(=O)Nc2ccc(OC)c(OC)c2)nc2c(c1=O)SCC2,99*,4,0,-1,3,10
C[C@H](NC(=O)C[C@@H]1C[C@@H]2c3cc(NC(=O)Nc4ccc(C(F)(F)F)cc4)ccc3O[C@@H]2[C@@H](CO)O1)c1ccccc1,/,0,/,-3,0,81*[16.7 µM]
O=C(NNc1ccccc1)/C(=C\c1cccnc1)NC(=O)c1ccccc1,98*,4,1,-1,/,-6
O=c1cc(CSc2ccc(Cl)cc2)[nH]c2[nH]n(-c3ccccc3)c(=O)c12,85*,6,11,2,1,-2
